Source: PubChem BioAssay (NCI)
The panel holds about 79,000 compounds, 15% with a hit somewhere; the sample as a whole holds those more often. Values without a mark were called inactive. The source made the active and inactive calls. Cut-off read from the data, not from the text of the source: active = growth inhibition above about 70%; inactive = the rest.

Legend:
[1] = NCI Yeast Anticancer Drug Screen. Data for the rad52 strain (AID 147);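 note: 0% = growth of vehicle-treated control cultures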; conditions: S. cerevisiae rad52 mutant growth inhibition, active compounds read high
Procedure, shortened: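 Yeast strain carrying a DNA damage repair alteration was exposed to test compounds. Growth inhibition was measured relative to vehicle-treated controls.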

[2] = NCI Yeast Anticancer Drug Screen. Data for the wt1 strain (AID 149);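 note: 0% = growth of vehicle-treated wt1 cultures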; conditions: S. cerevisiae wt1 strain (SPY 50644) growth inhibition, active compounds read high
Procedure, shortened: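 Compounds are added to wt1 yeast cultures. Growth is then measured. Inhibition is expressed relative to vehicle-treated controls.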

[3] = NCI Yeast Anticancer Drug Screen. Data for the rad50EPP+ strain (AID 151);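 note: 0% = growth of vehicle-treated control cultures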; conditions: S. cerevisiae rad50 mutant strain, active compounds read high
Procedure, shortened: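 Yeast strain carrying rad50 alteration (rad50EPP+) exposed to compounds; growth inhibition measured relative to vehicle-treated controls.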

[4] = NCI Yeast Anticancer Drug Screen. Data for the mgt1 strain (AID 153); conditions: S. cerevisiae mgt1 mutant growth inhibition, active compounds read high
Procedure, shortened: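 Yeast mgt1 strain (DNA repair/cell-cycle alteration panel) exposed to compounds; growth inhibition measured relative to vehicle-treated controls.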

[5] = NCI Yeast Anticancer Drug Screen. Data for the rad50 strain (AID 155);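 note: 0% = growth of vehicle-only cultures of the same strain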; conditions: S. cerevisiae rad50 strain growth inhibition, active compounds read high
Procedure, shortened: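 Inhibition values express reduced yeast growth in compound-treated cultures relative to vehicle-treated controls.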

[6] = NCI Yeast Anticancer Drug Screen. Data for the mec2-1 strain (AID 157); conditions: S. cerevisiae mec2-1 strain, active compounds read high
Procedure, shortened: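 mec2-1 yeast strain, carrying an alteration in DNA damage repair or cell cycle control, was exposed to compounds; growth inhibition was measured relative to vehicle-treated controls.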

[7] = NCI Yeast Anticancer Drug Screen. Data for the rad14 strain (AID 159);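 note: 0% = growth of vehicle-treated control cultures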; conditions: S. cerevisiae rad14 strain growth inhibition, active compounds read high
Procedure, shortened: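 A mutant yeast strain defective in DNA damage repair is treated with compound; inhibition of its growth is scored against untreated, vehicle-exposed cultures.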

[8] = NCI Yeast Anticancer Drug Screen. Data for the sgs1 mgt1 strain (AID 161);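 note: 0% = growth of cultures given vehicle only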; conditions: S. cerevisiae sgs1 mgt1 strain, active compounds read high
Procedure, shortened: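 Yeast cells carrying a defined DNA-repair defect were exposed to test compounds. Growth inhibition was measured relative to vehicle-treated controls.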

[9] = NCI Yeast Anticancer Drug Screen. Data for the CLN2oe strain (AID 163);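 note: 0% = growth of vehicle-only control cultures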; conditions: S. cerevisiae CLN2oe strain, active compounds read high
Procedure, shortened: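 Yeast cells carrying a defined cell-cycle control alteration were exposed to test compounds. Growth inhibition was scored against vehicle-treated control cultures.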

[10] = NCI Yeast Anticancer Drug Screen. Data for the cln2 rad14 strain (AID 165);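 note: 0% = growth equal to vehicle treated cultures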; conditions: S. cerevisiae cln2 rad14 strain, active compounds read high
Procedure, shortened: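 Yeast carrying cln2 and rad14 alterations (cell cycle control and DNA damage repair) were exposed to compounds. Growth inhibition was measured against vehicle-treated controls.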

[11] = NCI Yeast Anticancer Drug Screen. Data for the bub3 strain (AID 167); conditions: S. cerevisiae bub3 mutant strain, active compounds read high
Procedure, shortened: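 Steps: expose the mutant yeast strain to compound; grow alongside vehicle-treated cultures; measure growth; express inhibition against the vehicle cultures.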

[12] = NCI Yeast Anticancer Drug Screen. Data for the wt2 strain (AID 169);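 note: 0% = growth of vehicle-treated yeast cultures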; conditions: S. cerevisiae wt2 strain growth inhibition, active compounds read high
Procedure, shortened: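 Yeast cells were exposed to test compounds, and growth inhibition was measured relative to vehicle-treated controls.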

[13] = NCI Yeast Anticancer Drug Screen. Data for the mlh1 strain (AID 171);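 note: 0% = growth of vehicle-treated control cultures of the same strain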; conditions: S. cerevisiae mlh1 strain growth inhibition, active compounds read high
Procedure, shortened: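 Yeast carrying a defined genetic alteration in DNA damage repair or cell cycle control were exposed to test compounds. Growth inhibition was measured relative to vehicle-treated controls.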

[14] = NCI Yeast Anticancer Drug Screen. Data for the sgs1 strain (AID 173);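 note: 0% = growth of vehicle-only control cultures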; conditions: S. cerevisiae sgs1 mutant, active compounds read high
Procedure, shortened: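 Yeast mutant strains carrying defined defects in DNA damage repair or cell cycle control were exposed to test compounds. Growth inhibition was scored against vehicle-treated controls.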

[15] = NCI Yeast Anticancer Drug Screen. Data for the mlh1 rad18 strain (AID 175); conditions: S. cerevisiae mlh1 rad18 strain growth inhibition, active compounds read high
Procedure, shortened: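 Growth inhibition of the yeast strain was measured after compound exposure and expressed relative to vehicle-treated controls. The strain carries defined defects in DNA damage repair.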

[16] = NCI Yeast Anticancer Drug Screen. Data for the rad18 strain (AID 177); conditions: S. cerevisiae rad18 mutant growth inhibition, active compounds read high
Procedure, shortened: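 Yeast carrying a defined DNA damage repair alteration were exposed to compounds. Growth inhibition was expressed relative to vehicle-treated controls.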

[17] = at 5.0 µM (retest, dose inferred, filed as 0.5)
[18] = at 50.0 µM (retest, dose inferred, filed as 5.0)

C/C(=N\OCC(O)CNCCSCc1ccccc1)c1ccccc1Cl (stereo unspecified)
growth inhibition ([1]; at 1.2 µM): 2%
growth inhibition ([1]; at 3.7 µM): 5%
growth inhibition ([1]; at 11.0 µM): 26%
growth inhibition ([1]; at 33.0 µM): 45%
growth inhibition ([1]; at 100.0 µM): 80% (active)
growth inhibition ([2]; at 1.2 µM): -3%
growth inhibition ([2]; at 3.7 µM): 0%
growth inhibition ([2]; at 11.0 µM): 6%
growth inhibition ([2]; at 33.0 µM): 19%
growth inhibition ([2]; at 100.0 µM): 40%
growth inhibition ([3]; at 1.2 µM): -1%
growth inhibition ([3]; at 3.7 µM): 0%
growth inhibition ([3]; at 11.0 µM): 2%
growth inhibition ([3]; at 33.0 µM): 6%
growth inhibition ([3]; at 100.0 µM): 12%
growth inhibition ([4]; at 1.2 µM): 4%
growth inhibition ([4]; at 3.7 µM): 9%
growth inhibition ([4]; at 11.0 µM): 34%
growth inhibition ([4]; at 33.0 µM): 85% (active)
growth inhibition ([4]; at 100.0 µM): 100% (active)
growth inhibition ([5]; at 1.2 µM): 12%
growth inhibition ([5]; at 3.7 µM): -12%
growth inhibition [5, 17]: 40%
growth inhibition ([5]; at 11.0 µM): 64%
growth inhibition ([5]; at 33.0 µM): 77% (active)
growth inhibition [5, 18]: 69%
growth inhibition ([5]; at 50.0 µM): 80.9% (active)
growth inhibition ([5]; at 100.0 µM): 95% (active)
growth inhibition ([6]; at 1.2 µM): 3%
growth inhibition ([6]; at 3.7 µM): 4%
growth inhibition [6, 17]: 2%
growth inhibition ([6]; at 11.0 µM): 28%
growth inhibition ([6]; at 33.0 µM): 50%
growth inhibition [6, 18]: 48%
growth inhibition ([6]; at 50.0 µM): 82.7% (active)
growth inhibition ([6]; at 100.0 µM): 88% (active)
growth inhibition ([7]; at 1.2 µM): 30%
growth inhibition ([7]; at 3.7 µM): 46%
growth inhibition ([7]; at 11.0 µM): 85% (active)
growth inhibition ([7]; at 33.0 µM): 99% (active)
growth inhibition ([7]; at 100.0 µM): 99% (active)
growth inhibition [8, 17]: 30%
growth inhibition [8, 18]: 58%
growth inhibition ([8]; at 50.0 µM): 87.5% (active)
growth inhibition ([9]; at 1.2 µM): -3%
growth inhibition ([9]; at 3.7 µM): 12%
growth inhibition ([9]; at 11.0 µM): 30%
growth inhibition ([9]; at 33.0 µM): 47%
growth inhibition ([9]; at 100.0 µM): 75% (active)
growth inhibition [10, 17]: 14%
growth inhibition [10, 18]: 61%
growth inhibition ([10]; at 50.0 µM): 66.8%
growth inhibition ([11]; at 1.2 µM): 6%
growth inhibition ([11]; at 3.7 µM): 25%
growth inhibition [11, 17]: 29%
growth inhibition ([11]; at 11.0 µM): 54%
growth inhibition ([11]; at 33.0 µM): 81% (active)
growth inhibition [11, 18]: 73% (active)
growth inhibition ([11]; at 50.0 µM): 86% (active)
growth inhibition ([11]; at 100.0 µM): 97% (active)
growth inhibition ([12]; at 1.2 µM): -1%
growth inhibition ([12]; at 3.7 µM): 8%
growth inhibition ([12]; at 11.0 µM): 11%
growth inhibition ([12]; at 33.0 µM): 30%
growth inhibition ([12]; at 100.0 µM): 81% (active)
growth inhibition ([13]; at 1.2 µM): 3%
growth inhibition ([13]; at 3.7 µM): 4%
growth inhibition ([13]; at 11.0 µM): 24%
growth inhibition ([13]; at 33.0 µM): 71% (active)
growth inhibition ([13]; at 100.0 µM): 99% (active)
growth inhibition ([14]; at 1.2 µM): 8%
growth inhibition ([14]; at 3.7 µM): 17%
growth inhibition ([14]; at 11.0 µM): 41%
growth inhibition ([14]; at 33.0 µM): 69%
growth inhibition ([14]; at 100.0 µM): 97% (active)
growth inhibition [15, 17]: 21%
growth inhibition [15, 18]: 41%
growth inhibition ([15]; at 50.0 µM): 95.3% (active)
growth inhibition ([16]; at 1.2 µM): 12%
growth inhibition ([16]; at 3.7 µM): 32%
growth inhibition ([16]; at 11.0 µM): 55%
growth inhibition ([16]; at 33.0 µM): 80% (active)
growth inhibition ([16]; at 100.0 µM): 97% (active)

CCCCCCC=C(C(=O)OCC)C(=O)OCC
growth inhibition ([1]; at 1.2 µM): -2%
growth inhibition ([1]; at 3.7 µM): 0%
growth inhibition ([1]; at 11.0 µM): -1%
growth inhibition ([1]; at 33.0 µM): 2%
growth inhibition ([1]; at 100.0 µM): 23%
growth inhibition ([2]; at 1.2 µM): -2%
growth inhibition ([2]; at 3.7 µM): -3%
growth inhibition ([2]; at 11.0 µM): -6%
growth inhibition ([2]; at 33.0 µM): -7%
growth inhibition ([2]; at 100.0 µM): 4%
growth inhibition ([3]; at 1.2 µM): -1%
growth inhibition ([3]; at 3.7 µM): 4%
growth inhibition ([3]; at 11.0 µM): 7%
growth inhibition ([3]; at 33.0 µM): 14%
growth inhibition ([3]; at 100.0 µM): 24%
growth inhibition ([4]; at 1.2 µM): -1%
growth inhibition ([4]; at 3.7 µM): -3%
growth inhibition ([4]; at 11.0 µM): 0%
growth inhibition ([4]; at 33.0 µM): -5%
growth inhibition ([4]; at 100.0 µM): 13%
growth inhibition ([5]; at 1.2 µM): -2%
growth inhibition ([5]; at 3.7 µM): -3%
growth inhibition [5, 17]: -18%
growth inhibition ([5]; at 11.0 µM): -3%
growth inhibition ([5]; at 33.0 µM): -5%
growth inhibition [5, 18]: 11%
growth inhibition ([5]; at 50.0 µM): -8.3%
growth inhibition ([5]; at 100.0 µM): 22%
growth inhibition ([6]; at 1.2 µM): -1%
growth inhibition ([6]; at 3.7 µM): 1%
growth inhibition [6, 17]: -8%
growth inhibition ([6]; at 11.0 µM): -2%
growth inhibition ([6]; at 33.0 µM): 5%
growth inhibition [6, 18]: 46%
growth inhibition ([6]; at 50.0 µM): 38%
growth inhibition ([6]; at 100.0 µM): 22%
growth inhibition ([7]; at 1.2 µM): -3%
growth inhibition ([7]; at 3.7 µM): -4%
growth inhibition ([7]; at 11.0 µM): -2%
growth inhibition ([7]; at 33.0 µM): 2%
growth inhibition ([7]; at 100.0 µM): 13%
growth inhibition [8, 17]: -11%
growth inhibition [8, 18]: 68%
growth inhibition ([8]; at 50.0 µM): 42%
growth inhibition ([9]; at 1.2 µM): -4%
growth inhibition ([9]; at 3.7 µM): -4%
growth inhibition ([9]; at 11.0 µM): -8%
growth inhibition ([9]; at 33.0 µM): -10%
growth inhibition ([9]; at 100.0 µM): 3%
growth inhibition [10, 17]: -13%
growth inhibition [10, 18]: 19%
growth inhibition ([10]; at 50.0 µM): 18.1%
growth inhibition ([11]; at 1.2 µM): 0%
growth inhibition ([11]; at 3.7 µM): 0%
growth inhibition [11, 17]: -6%
growth inhibition ([11]; at 11.0 µM): -1%
growth inhibition ([11]; at 33.0 µM): 1%
growth inhibition [11, 18]: 18%
growth inhibition ([11]; at 50.0 µM): 63%
growth inhibition ([11]; at 100.0 µM): 17%
growth inhibition ([12]; at 1.2 µM): -2%
growth inhibition ([12]; at 3.7 µM): -3%
growth inhibition ([12]; at 11.0 µM): -5%
growth inhibition ([12]; at 33.0 µM): -4%
growth inhibition ([12]; at 100.0 µM): 16%
growth inhibition ([13]; at 1.2 µM): -2%
growth inhibition ([13]; at 3.7 µM): -2%
growth inhibition ([13]; at 11.0 µM): -7%
growth inhibition ([13]; at 33.0 µM): 1%
growth inhibition ([13]; at 100.0 µM): 19%
growth inhibition [15, 17]: -3%
growth inhibition [15, 18]: 85% (active)
growth inhibition ([15]; at 50.0 µM): 76.3% (active)
growth inhibition ([16]; at 1.2 µM): -1%
growth inhibition ([16]; at 3.7 µM): 5%
growth inhibition ([16]; at 11.0 µM): 8%
growth inhibition ([16]; at 33.0 µM): 14%
growth inhibition ([16]; at 100.0 µM): 32%
